The source of these data is PubChem BioAssay AID1445 (SRMLSC, 2008).

Structures are written as SMILES. Screen size: about 220,000 compounds; about 910 (0.41%) were called active.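 How the source made its calls: active means primary inhibition above the hit cutoff, then over 50% inhibition at one or more dose response concentrations (cut at about 23% in these data, passing the limit was not always enough); inconclusive means conflicting primary data, or primary hits not chosen for dose response; inactive means low primary inhibition, or under 50% at every dose.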 The entries come from a sample that favours actives as a whole. Results with a measured potency or affinity are listed apart.

Sequence of Aminopeptidase N (Plasmodium falciparum (isolate 3D7)) (O96935 whole entry, looked up): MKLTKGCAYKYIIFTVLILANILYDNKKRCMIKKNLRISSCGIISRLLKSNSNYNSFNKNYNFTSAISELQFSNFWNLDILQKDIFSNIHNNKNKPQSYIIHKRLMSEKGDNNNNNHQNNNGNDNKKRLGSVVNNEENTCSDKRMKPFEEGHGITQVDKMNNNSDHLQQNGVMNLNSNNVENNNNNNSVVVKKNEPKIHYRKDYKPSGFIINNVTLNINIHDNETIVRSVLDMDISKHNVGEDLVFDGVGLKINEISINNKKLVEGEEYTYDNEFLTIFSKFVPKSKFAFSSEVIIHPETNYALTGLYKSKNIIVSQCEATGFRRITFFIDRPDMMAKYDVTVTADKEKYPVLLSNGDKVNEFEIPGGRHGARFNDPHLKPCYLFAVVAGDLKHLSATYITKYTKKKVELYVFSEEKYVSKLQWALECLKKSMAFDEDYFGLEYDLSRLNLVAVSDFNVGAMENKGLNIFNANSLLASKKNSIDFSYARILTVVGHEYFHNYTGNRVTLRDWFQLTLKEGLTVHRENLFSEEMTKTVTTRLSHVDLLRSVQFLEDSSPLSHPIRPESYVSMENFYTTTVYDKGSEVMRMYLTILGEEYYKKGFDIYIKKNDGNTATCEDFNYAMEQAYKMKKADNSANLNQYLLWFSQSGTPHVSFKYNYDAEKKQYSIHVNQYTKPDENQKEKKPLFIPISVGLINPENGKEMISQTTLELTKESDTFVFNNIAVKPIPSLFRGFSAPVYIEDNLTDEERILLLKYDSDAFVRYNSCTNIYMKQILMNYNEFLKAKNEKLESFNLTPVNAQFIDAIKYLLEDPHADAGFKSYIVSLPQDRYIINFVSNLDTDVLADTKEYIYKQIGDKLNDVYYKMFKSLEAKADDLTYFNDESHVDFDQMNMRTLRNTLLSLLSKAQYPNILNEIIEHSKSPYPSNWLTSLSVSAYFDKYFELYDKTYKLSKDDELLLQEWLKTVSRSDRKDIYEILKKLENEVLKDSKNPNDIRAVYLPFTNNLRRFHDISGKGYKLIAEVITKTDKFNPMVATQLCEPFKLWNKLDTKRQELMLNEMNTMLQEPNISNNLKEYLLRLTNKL

This test concerns the target Aminopeptidase N (Plasmodium falciparum (isolate 3D7)) (UniProt O96935). In words: P. falciparum M1AAP inhibitors, biochemical, fluorogenic H-Leu-NHMec substrate, 1536-well (AID 1445).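 Further: plate controls were DMSO full reaction for no effect and no enzyme background for full effect.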 The conditions noted are these: recombinant M1AAP, H-Leu-NHMec fluorogenic kinetic assay; at 30 µM, active compounds read high unless noted.
The inhibition is the change of the read-out against control, counted positive when it falls. As for `CC1CCCCC1NC(=O)C(=O)NCC1CCCO1` (stereo not given), the inhibition is 0.74% (inactive).
As for `Cc1cc(C)c2c(-n3cccc3)c(C(=O)O)sc2n1`, the figure is 12.2% (inactive); as for `Cc1ccc(N2C(=O)[C@@H]3C(C(=O)CN4C(=O)c5ccccc5C4=O)=NN[C@@H]3C2=O)c(C)c1`, 4.06% (inactive).
As for `COc1ccc2c(c1)C(=O)N(c1ccccc1OC)C(=O)C2(C)C`, the figure is 11.7% (inactive); as for `COc1ccc(-c2nn(-c3ccccc3)cc2/C=C/C(=O)N2CCN(c3ccccn3)CC2)cc1`, 1.49% (inactive).
As for `O=C(CCNC(=O)c1ccccc1Cl)Nc1ccc(S(=O)(=O)Nc2ncccn2)cc1`, the figure is -2.53% (inactive); as for `COc1cccc(C2=NOC(C(=O)NCCCn3ccnc3)C2)c1` (stereo not given), 2.65% (inactive); as for `CC1(NC(=S)NCCO)CCS(=O)(=O)C1` (stereo not given), 6.94% (inactive).
With `O=C(Nn1c(C2CC2)nc2ccccc2c1=O)c1ccco1`, the inhibition is 81.6% (active).
As for `Cc1ccc(-n2nnnc2SCC(=O)Nc2ccccc2-c2ccccc2)cc1C`, the figure is -2.36% (inactive); as for `COc1ccc2cc(C(=O)C3CCCN(C(=O)CSc4nnc(C)o4)C3)ccc2c1` (stereo not given), 12.3% (inactive).
As for `COc1cc(Cl)c(C)cc1NC(=O)c1ccc2c(SCC(=O)O)c3c(nc2c1)CCCC3`, the figure is 39.2% (inactive); as for `Cn1nc(C(=O)Nc2sc3c(c2C#N)CCCC3)ccc1=O`, 4.41% (inactive).
As for `Cc1cc2c(cc1C)NC(c1ccccn1)C1=C(CC(C)(C)CC1=O)N2` (stereo not given), the figure is 23.3% (active).
For the compound `COc1ccc2nc(SCC(=O)N3CCCCCC3)c(C#N)cc2c1`, the inhibition was 6.08% (inactive).
On to `Cc1nn(Cc2ccccc2)c(Cl)c1/C=C1\NC(=S)NC1=O`, for which the inhibition is 4.75% (inactive).
As for `CCS(=O)(=O)N1CCC(C(=O)NCc2cccc(OC)c2)CC1`, the figure is -2.58% (inactive).
As for `CC1(C)CC(=O)c2cc(OCC(=O)NCCN3CCCc4ccccc43)ccc2O1`, the figure is 6.69% (inactive).
As for `C[N+]1(CCCOC(=O)C2(c3ccccc3)CCCC2)CCOCC1`, the figure is 12.4% (inactive); as for `O=C(O)COc1ccccc1/C=N/NC(=O)CSc1nnc(SCc2cccc3ccccc23)s1`, 11.9% (inactive); as for `CC(C)(C)C(=O)Nc1ccc(S(=O)(=O)Nc2ccccn2)cc1`, 4.68% (inactive).
As to `Cc1cccc(S(=O)(=O)NNC(=O)c2cc(-c3ccc(F)cc3)nc3ccccc23)c1`, the inhibition was 15.2% (inactive).
Consider `CCn1c(O)c(N=NC(=O)C(O)c2ccccc2)c2ccccc21` (stereo not given), for which the inhibition was 5.57% (inactive).
As for `Cc1cc(C2=CC(C)(c3cc(C)oc3C)Nc3nc(C(F)(F)F)nn32)c(C)o1` (stereo not given), the figure is 6.98% (inactive); as for `Cc1ccc(S(=O)(=O)NC(=O)NCCCCNC(=O)NS(=O)(=O)c2ccc(C)cc2)cc1`, 0.51% (inactive).
As for `COC(=O)Cc1[nH]n(-c2ccccc2)c(=O)c1C=Nc1ccc(C)cc1`, the figure is -0.62% (inactive).
As for `COc1ccc(N/C(C)=C2/C(=O)C(=O)N(CCO)C2c2ccc(Br)cc2)cc1` (stereo not given), the figure is 7.27% (inactive); as for `O=C(CSc1nc2ccccc2n1CC(=O)N1CCOCC1)N1CCCC1`, 1.43% (inactive).
Take `Cc1cc(C)c(C#N)c(SCC(=O)c2cccs2)n1`: the inhibition was 2.39% (inactive).
Regarding `CCCC[C@@H]1CNC(=S)N1CCCc1cc(OC)c(OC)c(OC)c1`, the inhibition is 2.36% (inactive).
As for `CCCCCCOc1ccc(C(CC(=O)O)C(N)=O)cc1` (stereo not given), the figure is -7.78% (inactive); as for `CC1(C)CC(=O)C2=C(C1)Nc1cc(C(=O)c3ccccc3)ccc1NC2c1ccccn1` (stereo not given), 18.1% (inactive); as for `CCCc1c(C(=O)NNc2cc(C(F)(F)F)ccc2Cl)cnn1-c1ccccc1`, -1.62% (inactive).
For the compound `COc1ccccc1CCNS(=O)(=O)c1cn(C)c(=O)n(C)c1=O`, the inhibition is -3.3% (inactive).
For `Cc1cc(C)c2c(-n3cccc3)c(C(=O)NNS(=O)(=O)c3ccc(F)cc3)sc2n1`, the inhibition was -2.28% (inactive).
As for `Cc1cc(NS(=O)(=O)c2ccc(Nc3nc(-c4sc(C)nc4C)cs3)cc2)no1`, the figure is 23.9% (active).
As for `COc1ccc(NC(=O)CSc2nnc(Cc3cccn3C)n2-c2ccc(F)cc2)cc1`, the figure is 23.8% (active).
For `CCCCc1cc(=O)oc2cc(OCc3cc(OC)c(OC)c(OC)c3)c(Cl)cc12`, the inhibition was -3.71% (inactive).
As for `COc1ccc(NC(=O)C2CCCN(S(=O)(=O)c3cccc4cccnc34)C2)cc1OC` (stereo not given), the figure is 28.4% (active).
In the case of `COc1c(O)cc2c(c1O)C(=O)CC(c1ccccc1)O2` (stereo not given), the inhibition is 4.17% (inactive).
As for `Cc1cccc(N2C(=O)CCC2=O)n1`, the figure is -1.56% (inactive); as for `Cc1ccc(N=N/C(=C\O)C(=O)c2ccncc2)cc1`, 27.6% (active).
As for `COc1cccc(-c2nnc(SCc3cccnc3)o2)c1`, the figure is 1.1% (inactive).
As for `NC1=Nc2cccc3cccc1c23`, the figure is 3.4% (inactive).
Turning to `O=C(N/N=C/c1ccco1)c1ccn[nH]1`, the inhibition is 7.66% (inactive).
As for `CCN(CC)c1nc2ccccc2nc1-n1nc(C)cc1C`, the figure is 25.1% (active).
As for `COc1cc(NC(=O)CSc2nnnn2Cc2ccccc2)cc(OC)c1`, the figure is -0.13% (inactive); as for `CCC/C(O)=C1\C(=O)CCCC1=NCCc1ccc(OCC)c(OCC)c1`, 5.18% (inactive).
Regarding `CCOc1ccc(-n2c(=O)[nH]cc(C(=O)N3CCc4ccccc43)c2=O)cc1`, the inhibition was 1.21% (inactive).
For the compound `Oc1c(Cl)cc(Cl)c2cccnc12`, the inhibition is -7.26% (inactive).
As for `Cc1cc(NS(=O)(=O)c2ccccc2)c([N+](=O)[O-])cc1C`, the figure is 14% (inactive); as for `CC(C)(C)NC(=O)Cn1c(SCC(N)=O)nc2ccccc21`, 2.96% (inactive); as for `CCOC(=O)C1=C(O)/C(=C/c2cc(OC)c(OC)c(OC)c2)SC1=Nc1ccc(OC)cc1`, 0.13% (inactive).
As for `O=CN1N=C(c2ccccc2)CC1c1ccccc1[N+](=O)[O-]` (stereo not given), the figure is 0.38% (inactive); as for `O=C(CCC(=O)Nc1ccccc1)N/N=C/C=C/c1ccccc1`, 7.53% (inactive).
As for `O=C(c1cnn(-c2ccccc2)c1-n1cccc1)N1CCN(C2CCCCC2)CC1`, the figure is 2.13% (inactive).
For the compound `O=c1[nH]ncc(N2CCCCCC2)c1Cl`, the inhibition is 5.89% (inactive).
As for `O=C(Nc1cccc2oc(=O)ccc12)c1ccc([N+](=O)[O-])cc1[N+](=O)[O-]`, the figure is 8.2% (inactive); as for `Cn1c(=O)[nH]c(=O)c2c1nc(N1CCCCC1)n2C/C=N/NC(=O)c1cc(Br)ccc1O`, 20.9% (inactive).
For the compound `Nc1ccc2nc(-c3ccc(Cl)cc3)[nH]c2c1`, the inhibition is 14% (inactive).
